Tgondii IFNg = blocks Toxoplasma gondii growth in the presence of IFN-gamma. Toxoplasma gondii growth in IFN-gamma-treated host cells; hits give low values. activity change, negative = inhibition, % (no concentration beside the values). hit rate 3.8% among 69,000; in the data active = activity change below about -70%, passing the limit was not always enough;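 note: host cells are HeLa cells infected with Toxoplasma gondii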
A number is an active result; 0 = inactive; ! = repeats disagree. The sample as a whole holds a higher share of hits than the screen did.

SMILES	Tgondii IFNg
CCCc1cc(C(=O)N2CCCC(c3[nH]ncc3-c3ccccc3)C2)ccn1 (stereo not drawn)	0
OC(CCCc1ccccc1)(c1ccc(Cl)cc1)c1ccc(Cl)cc1	-80.0
CCOC(=O)c1nc(Nc2cccc(C)c2)c2ccccc2n1	0
COC(=O)[C@@H]1C[C@@H](NC(=O)CCN2CCCO2)CN1C	0
O=C(O)CSc1nc2cc(Cl)ccc2s1	-107
CCN1C(=O)CCc2cc(NS(=O)(=O)c3cccc(C)c3)ccc21	0
Cn1cc(N2C[C@@H]3CN(c4ccccn4)C[C@H]3C2=O)cn1	-87
CC(C)CC(=O)Nc1ccc2oc(-c3ccncc3)nc2c1	0
Cc1nc(-c2cc(NCc3ccccn3)nc3[nH]ccc23)cc(C(C)C)n1	0
Cn1cccc1C(=O)NC[C@@H]1OC[C@@H]2CCN(C(N)=O)C[C@H]21	0
O=C(Cc1cccs1)Nc1ccccc1OCCn1cccn1	0
CCCc1nc(C(=O)N2CCOC(c3ccc(Cl)cc3)C2)cs1 (stereo not drawn)	0
C[C@@H]1CN([C@H](C)CO)S(=O)(=O)c2ccc(-c3ccc(F)cc3)cc2O[C@H]1CN(C)Cc1ccccc1C(=O)O	0
COCc1nnn2c1CN(Cc1csc(C)n1)CCC2	0
O=C(NC1CCN(Cc2ccccc2)CC1)c1ccc(I)cc1	0
CC(C)c1noc(CCn2ccnc2-c2ncc[nH]2)n1	0
CN(Cc1cccs1)C(=S)SCc1cccs1	0
O=C(Cc1ccc(O)cc1)NCCNC(=S)Nc1ccc(Cl)cc1	-96
c1nc(NN2CCCCC2)c2sccc2n1	0
Cc1cc(C)cc(NC(=O)C(=O)NCCc2csc(-c3cccc(F)c3)n2)c1	-92
Cc1ccc2cc(C)c(-c3ccncc3)nc2c1	0
O=C(c1cc2cccnc2n(Cc2ccc(F)cc2)c1=O)N1CCN(c2ccccc2Cl)CC1	-84.4
COC(=O)c1c(NCc2cccnc2)c2cccc(Cl)c2[nH]c1=O	0
C[C@@H](Cn1nnc2ccccc21)NC(=O)c1ccc2c(c1)OCO2	0
CC(=O)Nc1ccc(Cl)cc1-c1nc2ccccc2[nH]c1=O	0
SMILES	Tgondii IFNg
Cc1ccc(NC(=O)N2CCC3(CC2)Nc2ccccc2-n2cccc23)cc1Cl	0
COc1cccc(C2CCCN2CC(=O)Nc2ccccc2NC(C)=O)c1 (stereo not drawn)	0
CC(C)CN1[C@@H]2CCN(c3ncc(F)cn3)CC[C@@H]2Oc2ccccc2S1(=O)=O	0
CN1CCCC(CN2c3ccccc3Sc3ccccc32)C1 (stereo not drawn)	0
O=C(NC(c1nccs1)C1CCCN(Cc2cccc(F)c2)C1)c1ccccc1 (stereo not drawn)	0
CC(=O)Nc1ccc(-c2c(-c3ccccc3)ncn2Cc2cccnc2)cc1	0
Cc1nc(-c2ccccc2)nc2c1CCN(C(=O)C1CCOC1)CC2 (stereo not drawn)	0
Cc1cnn(Cc2nc(-c3ccc(NC(=O)c4c(F)cccc4F)cc3)oc2C)c1	0
COc1ccc2[nH]cc(CCNc3ccc(S(=O)(=O)C4CCCCC4)nn3)c2c1	0
COc1ccc(Cl)cc1NC(=O)Cn1ncc2c(N3CCN(c4ccccn4)CC3)ncnc21	-92
COc1ccc(S(=O)(=O)N(C)C[C@H]2OCCCC[C@@H](C)Oc3ccc(NC(=O)Cc4ccccc4)cc3C(=O)N([C@@H](C)CO)C[C@@H]2C)cc1	0
C[C@H](CO)N1C[C@H](C)[C@H](CN(C)S(=O)(=O)c2ccc(Cl)cc2)OCCCC[C@H](C)Oc2ccc(NC(=O)Nc3ccc(C(F)(F)F)cc3)cc2C1=O	0
CCN1C(=O)[C@@H]2CN(C(C)=O)C[C@H]2C12CCN(C(=O)NCCc1ccc(F)cc1)CC2	0
O=C(NC1CCC12CCN(C(=O)c1ccco1)CC2)c1cnccn1 (stereo not drawn)	0
c1ccc(Cn2c3ccccc3c3ccccc32)cc1	0
O=C(CCc1ccccc1)N1CCC2(CC1)Nc1ccc(Cl)cc1-n1cccc12	-121
CN1CCN(CCC=C2c3ccccc3Sc3ccc(S(=O)(=O)N(C)C)cc32)CC1	0
COc1ccc2c(c1)NC1(CCN(C(=O)Nc3cccc(C)c3)CC1)c1cccn1-2	0
Cc1ccc(S(=O)(=O)N2CCC3(CCCN(CC4CCOCC4)C3)C2)cc1 (stereo not drawn)	0
CC#C[C@@H](CC(=O)O)c1ccc(OCc2cccc(-c3ccc(C(F)(F)F)cc3)c2)cc1	0
CCOc1ccc(-c2nc(Cn3cnc4nc5c(cc4c3=O)CCCC5)c(C)o2)cc1	0
CCc1cnc(N2[C@H](C#N)[C@H](c3ccc(C#Cc4ccccc4F)cc3)[C@H]2CO)s1	0
CCOc1ccc2nc(SCC(=O)c3ccc(F)cc3)sc2c1	-79
CC(C)(C)c1ccc2c(c1)OCCOCCOCCOCCO2	0
CC(=O)N1C(=O)C2(N=C(N)NC(Nc3cccc(C(F)(F)F)c3)=N2)c2ccccc21 (stereo not drawn)	0
SMILES	Tgondii IFNg
Cc1c(C(=O)NCCCN2CC(C)CC(C)C2)oc2ccc3c(c12)C(O)CC1(CCCCC1)O3 (stereo not drawn)	-112
CCCc1[nH]ncc1C(=O)N1CCCC(c2[nH]ncc2-c2ccc(F)cc2)C1 (stereo not drawn)	0
O=S(=O)(c1ccc(S(=O)(=O)N2CCCN(Cc3ccccc3)C2)cc1)N1CCCC1	0
Cc1cccc(NC(=O)C(=O)NCCc2csc(-c3ccc(F)cc3)n2)c1	0
COc1ccc(N2CCN(C(=O)c3cc4cccnc4n(Cc4ccc(F)cc4)c3=O)CC2)cc1	0
CCCCSc1nnc(C)n1Cc1ccccc1	0
CCN1CCc2nc(N3CCOCC3)nc(N(C)C)c2C1	0
CCN(CC)c1ncnc2c1cnn2CC(=O)NCc1ccc(C(F)(F)F)cc1	0
CC(=O)c1ccc(C(=O)N(CC#Cc2ccccc2)CC(C)C)s1	0
Clc1ccc(CNc2nc(SCc3ccc(Cl)cc3)nc3ccccc23)cc1	0
COc1ccccc1C(C)N(C)C(=O)c1cc(C)c(C)c(S(N)(=O)=O)c1 (stereo not drawn)	0
CC(C)(C)c1ccc(/C=C/C(=O)Nc2ccc3c(c2)OCCO3)cc1	-73
CC(=O)O[C@H]1C(=O)[C@@]2(C)[C@H]([C@H](OC(=O)c3ccccc3)[C@]3(O)C[C@H](OC(=O)[C@H](O)[C@@H](NC(=O)c4ccccc4)c4ccccc4)C(C)=C1C3(C)C)[C@]1(OC(C)=O)CO[C@@H]1C[C@@H]2O	-82!
CCOc1ccc2nc(NS(=O)(=O)c3ccc(NC(C)=O)cc3)sc2c1	0
CCc1cc(-c2ccc3c(c2)OCCO3)ccc1NC(C)=O	0
c1cc(-n2ccnc2)cc(-n2cnnc2)c1	0
CCOCC(=O)NCC1Cn2nnc(-c3cncnc3)c2CO1 (stereo not drawn)	0
COc1cccc(C2CCCN2C(=O)c2cnn3c(-c4ccccc4)ccnc23)c1 (stereo not drawn)	0
Cc1c[nH]c(CN2CCCC(CCc3ccccc3F)C2)c(C)c1=O (stereo not drawn)	-89
Cc1ccc(NC(=O)N2CCC(c3nc(C(=O)N4CCCC4)c(C)o3)CC2)cc1	0
CCC(=O)N1CCC2(CC1)CC(CC(=O)Nc1cccnc1)c1ccccc1O2 (stereo not drawn)	0
CO[C@@H]1CN(C)C(=O)c2cc(NS(=O)(=O)c3cn(C)cn3)ccc2OC[C@@H](C)NC[C@@H]1C	0
CC(C)C(=O)c1cc(-c2cnc(NCc3ccccc3)nc2)cn1C	0
CC1Cc2cc(CN(C)C(=O)CCS(=O)(=O)c3cccc4cccnc34)ccc2O1 (stereo not drawn)	0
CCOc1ccc(-c2nc(Cn3ccn4nc(-c5ccccc5OC)cc4c3=O)c(C)o2)cc1	0
SMILES	Tgondii IFNg
C=CCNc1ccccc1C(=O)N1CCN(CC(=O)NC(C)C)CC1	0
C=CC(=O)Nc1cccc(Nc2nc(Nc3ccc(OCCOC)cc3)ncc2F)c1	0
Cc1nn(Cc2nc(-c3ccc(NC(=O)c4cc(F)cc(F)c4)cc3)oc2C)c(C)c1C	0
O=C(CCC1CCCC1)N1CCC2(CC1)Nc1ccc(Cl)cc1-n1cccc12	0
Cc1nc(N)sc1-c1ccnc(Nc2ccc(N3CCOCC3)cc2)n1	-79
COCCN1C(=O)CCc2cc(NS(=O)(=O)c3ccc(OC)c(OC)c3)ccc21	0
Cc1ccc2c(n1)N(C)CCN(C(=O)[C@H]1CCCO1)C2	0

High-throughput results from PubChem BioAssay.
